PubChem BioAssay (NCI)
The panel holds about 79,000 compounds, 15% with a hit somewhere; the sample as a whole holds those more often. No stated cut-off is given here; in the data, active means growth inhibition above about 70%; inactive means the rest.

Tests used:
[1] = NCI Yeast Anticancer Drug Screen. Data for the rad50 strain (AID 155);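 further: 0% = growth of vehicle-only cultures of the same strain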; settings: S. cerevisiae rad50 strain growth inhibition; at 50.0 µM; hits give high values
Summary of the method: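 A DNA repair-deficient yeast mutant serves as the test organism; compound-induced growth inhibition is calculated against vehicle-treated cells.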

[2] = NCI Yeast Anticancer Drug Screen. Data for the mec2-1 strain (AID 157); settings: S. cerevisiae mec2-1 strain, at 50.0 µM, hits give high values
Summary of the method: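 mec2-1 yeast strain, carrying an alteration in DNA damage repair or cell cycle control, was exposed to compounds; growth inhibition was measured relative to vehicle-treated controls.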

[3] = NCI Yeast Anticancer Drug Screen. Data for the sgs1 mgt1 strain (AID 161);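 further: 0% = growth of cultures given vehicle only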; settings: S. cerevisiae sgs1 mgt1 strain, at 50.0 µM, hits give high values
Summary of the method: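 Growth of a repair-deficient yeast mutant was monitored after compound treatment and expressed as inhibition relative to vehicle-treated cultures.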

[4] = NCI Yeast Anticancer Drug Screen. Data for the cln2 rad14 strain (AID 165);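 further: 0% = growth equal to vehicle treated cultures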; settings: S. cerevisiae cln2 rad14 strain, at 50.0 µM, hits give high values
Summary of the method: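 Yeast carrying cln2 and rad14 alterations (cell cycle control and DNA damage repair) were exposed to compounds. Growth inhibition was measured against vehicle-treated controls.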

[5] = NCI Yeast Anticancer Drug Screen. Data for the bub3 strain (AID 167); settings: S. cerevisiae bub3 mutant strain, at 50.0 µM, hits give high values
Summary of the method: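 Inhibition values come from growth of compound-treated mutant yeast normalised to vehicle-treated controls.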

[6] = NCI Yeast Anticancer Drug Screen. Data for the mlh1 rad18 strain (AID 175); settings: S. cerevisiae mlh1 rad18 strain growth inhibition; at 50.0 µM; hits give high values
Summary of the method: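 Growth inhibition of the yeast strain was measured after compound exposure and expressed relative to vehicle-treated controls. The strain carries defined defects in DNA damage repair.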

Measured: growth inhibition

O=C1CCC(O)=C1O
inactive: [1] -7.75% | [2] -11.4% | [3] 2.3% | [4] 26.5% | [5] -2.35% | [6] -0.25%

CC(Oc1ccccc1)C(=O)Nc1ccc(F)cc1 (stereo unspecified)
inactive: [1] -1% | [2] 9.5% | [3] 17.8% | [4] -11.1% | [5] 35.9% | [6] 17.6%

Cc1[nH]c(=O)[nH]c(=O)c1/C=C/C(=O)NC(CO)CSC(C)C (stereo unspecified)
inactive: [1] -2% | [2] 27.1% | [3] -7.75% | [4] -3.9% | [5] 8.4% | [6] 9.55%

O=C1c2ccccc2-c2ccc([N+](=O)[O-])cc21
inactive: [1] 35.6% | [2] 5.8% | [3] -0.3% | [4] 8.65% | [5] -1.3% | [6] -2.85%

O=C(O)c1ccc(/C=N/NC(=S)Nc2cccc3cccnc23)cc1
inactive: [1] 22.1% | [2] 7.4% | [3] 6.6% | [4] 16.4% | [5] 10.2% | [6] -17.1%

Cc1cc(C)c(NC(=O)Nc2ccccc2F)cc1C
inactive: [1] 18.7% | [2] 19.6% | [3] 14.3% | [4] 24.7% | [5] 33.1% | [6] 8.85%

ClC(Cl)(Cl)C(=NNc1ccccc1)C(Cl)(Cl)Cl
inactive: [1] -0.1% | [2] 16.4% | [3] 30.4% | [4] 50.5% | [5] 30.6% | [6] 69.5%

Cn1c(C2CCc3cc(O)ccc3C2)cccc1=O (stereo unspecified)
inactive: [1] -26.8% | [2] 13.1% | [3] -4.25% | [4] -19.6% | [5] 14.7% | [6] -4.35%

Cc1ccc(C(=O)/C(C#N)=C/Nc2c(C)n(C)n(-c3ccccc3)c2=O)cc1
inactive: [1] 17% | [2] 23.6% | [3] 20.1% | [4] 12.8% | [5] 19.5% | [6] 26.5%

CCCCCCCCCCCCCCCCCCNC(=O)N1CCC(C)CC1
inactive: [1] -7.9% | [2] -4.8% | [3] 21.2% | [4] -13.7% | [5] 4.95% | [6] -24.6%

CC1=Nc2c(ccc3c2C(=O)c2ccccc2C3=O)NC(c2ccncc2)C1 (stereo unspecified)
inactive: [1] 31.1% | [2] 5% | [3] 47.6% | [4] 17.6% | [5] 0.35% | [6] 12.4%

OCCN(Cc1ccccc1)Cc1ncccc1O
inactive: [1] 9.35% | [2] -27.1% | [3] -11.4% | [4] 8.85% | [5] -3.9% | [6] 5.7%

Cc1ccc(C(C)(C#N)Nc2ccccc2)cc1 (stereo unspecified)
inactive: [1] -7.05% | [2] -1.8% | [3] -8.2% | [4] -25.2% | [5] -11.2% | [6] -0.45%

CC(=O)N1CCc2ccccc2C1C1NCCc2ccccc21 (stereo unspecified)
inactive: [1] 14.4% | [2] 8.95% | [3] 13.1% | [4] -0.15% | [5] 1.05% | [6] 5.9%

Cn1c(=O)[nH]c(=O)c2[nH]c(=O)c(=O)n(C)c21
inactive: [1] -3.15% | [2] 23.3% | [3] 1.55% | [4] -1.9% | [5] -9.5% | [6] -13.1%

Clc1cc(Cl)c(Cl)c(Cl)c1Cl
inactive: [1] -4.1% | [2] -9.95% | [3] -0.15% | [4] 12.8% | [5] -2.7% | [6] 13.9%

O=[N+]([O-])c1ccc(/C=N\N=P(c2ccccc2)(c2ccccc2)c2ccccc2)cc1
inactive: [1] -6.25% | [2] 3.25% | [3] 12.8% | [4] 1.9% | [5] -4.65% | [6] -3.85%

CCOP(=O)(OCC)/C(C#N)=C/c1ccc(N(C)C)cc1
inactive: [1] 16.3% | [2] -9.2% | [3] 12.4% | [4] 9.8% | [5] -13.9% | [6] 5.8%

Cc1ccc(Nc2nc(C)c(C(=O)C/C(=N/NC(N)=S)C(=O)Nc3cc(Cl)cc(Cl)c3)s2)cc1
inactive: [1] -13.3% | [2] -13.1% | [3] 15.6% | [4] 22.1% | [5] -13.4% | [6] -27.8%

O=C=Nc1ccc(Cl)c(Cl)c1
inactive: [1] -19.9% | [2] -29.4% | [3] -43% | [4] -9.1% | [5] -13.7% | [6] -19.1%

CC(=O)c1ccc2c(c1)-c1ccccc1C(=O)C2=O
inactive: [1] -24.6% | [2] -22.7% | [3] 10.3% | [4] -19.8% | [5] -15.3% | [6] 5.85%
